An excerpt weighted towards active compounds, which were near 14% of everything screened.
NS1 function inh: qHTS Assay for Inhibitors of Influenza NS1 Protein Function; AID 2326, 2010; Potency, µM (top dose mostly 46.1 µM), for inactives: top-dose activity, positive = more growth; 0.4% of 270,000 active; calls by dose curve; note: potency is the fitted concentration of half-maximal effect; actives are rising curves; nearly all actives have a fitted effect of over 50% in size
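Read-out: OD600 growth recovery of NS1-expressing budding yeast. Cells grown overnight at 30C in -URA glucose medium, washed, resuspended and diluted 1:100 in 2% galactose assay medium, pH 6.0. Same strain lacking NS1 served as positive control.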
Shiga inhibitor: A qHTS for Small Molecule Inhibitors of Shiga Toxin. Vero cells, Shiga toxin protein synthesis inhibition reporter. inhibition, % at 38.7 µM. 9.2% of 290,000 active; in the data active = inhibition mostly above about 28%, no sharp cut-off; inactive = mostly below about 43%; note: 0% is about no effect
Cycloheximide cs: Cycloheximide Counterscreen for Small Molecule Inhibitors of Shiga Toxin | cell reporter, cycloheximide protein synthesis inhibition counterscreen | max response, % | 12% of 300,000 active | AID 2314, 2010; in the data active = max response mostly above about 13%, no sharp cut-off; inactive = mostly below about 14%; note: read at 38.3 µM for the half of the compounds with a filed dose; 0% is about no effect
LmPK inh: qHTS Assay for Inhibitors of Leishmania Mexicana Pyruvate Kinase (LmPK) | 0.37% of 290,000 active | AID 1721, 2009 | Q27686 | purified LmPK, Kinase-Glo ATP luminescence, 1 h | Potency, µM (titrated, usually from 57.5 µM), for the others: at the top dose activity change, negative = inhibition, actives largely listed as inhibitors; note: potency is the fitted concentration of half-maximal effect; % is set by controls: 0 for no effect and ±100 for the full control effect
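Purified LmPK (0.1 nM) with 0.5 mM PEP and 0.1 mM ADP in imidazole buffer pH 7.2 with MgCl2/KCl, 1 h at room temperature. ATP formed was read by luciferase luminescence and normalized to no-enzyme and uninhibited controls.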
Giardia FBPA inh: qHTS Assay for Inhibitors of Fructose-1,6-bisphosphate Aldolase from Giardia Lamblia. A8B2U2. purified Giardia FBPA. Potency, µM (series often up to 59.6 µM), inactives show at the highest dose activity, negative = inhibition, hits mostly inhibitors. 0.71% of 290,000 active; note: potency is the fitted concentration of half-maximal effect; % is set by controls: 0 for no effect and ±100 for the full control effect; nearly all actives have a fitted effect of over 55% in size
Target sequence (A8B2U2 whole entry, looked up): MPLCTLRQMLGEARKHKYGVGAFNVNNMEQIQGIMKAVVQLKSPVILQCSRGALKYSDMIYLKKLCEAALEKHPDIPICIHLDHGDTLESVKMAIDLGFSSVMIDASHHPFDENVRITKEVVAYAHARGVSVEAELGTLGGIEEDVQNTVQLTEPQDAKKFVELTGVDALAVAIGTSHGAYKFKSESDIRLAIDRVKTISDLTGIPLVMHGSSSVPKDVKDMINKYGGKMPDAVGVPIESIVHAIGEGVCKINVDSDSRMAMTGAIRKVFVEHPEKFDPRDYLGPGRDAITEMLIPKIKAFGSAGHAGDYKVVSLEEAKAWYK
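Giardia FBPA (40 nM reagent) was preincubated 10 min at RT with compound (up to 57.5 uM final), then substrate plus GAPDH/TPI/NAD/arsenate coupling system with diaphorase/resazurin was added; resorufin fluorescence (525/598 nm) was read after 20 min.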
* marks the source's active call; other numbers are inactive results; ? = inconclusive; . = no result given; + = active, no number; [ ] = another dose, or the depositor's remark. Unless noted, calls come from the whole dose curve; as a rule, active = well fitted curve in the direction sought with a large enough effect; inconclusive = small, poorly fitted or top-dose-only effect, or another doubt; inactive = no such curve, though single readings can be large; an effect the other way counts as inactive or inconclusive.

SMILES | NS1 function inh | Shiga inhibitor | Cycloheximide cs | LmPK inh | Giardia FBPA inh
Cc1cc(-c2cccc([N+](=O)[O-])c2)nc2ccccc12 | -12% | -1 | 12 | -5% | -22%
Cc1ccc(-n2c(C)n[nH]c2=S)cc1 | 0% | 3 | -2 | -10% | ?
COc1ccc(-c2cc(C(=O)OCC(=O)Nc3ccc4c(c3)OCO4)c3ccccc3n2)cc1 | -11% | 21 | 6 | 1% | -1%
CCCCc1ccc(NC(=O)CSCc2cc(=O)[nH][nH]2)cc1 | 18% | 20 | -1 | -1% | 0%
O=C(NCc1cc2ccccc2[nH]1)c1ccccc1F | 20% | . | 38* | 3% | 17%
COc1ccc(COC(=O)N/N=C2/C[C@@H](O)[C@@H](O)[C@@H]3[C@@H]4C(=O)N(Cc5ccc6c(c5)OCO6)C(=O)[C@H]4CC[C@H]23)cc1 | . | . | . | . | -3%[12.9 µM]
Cc1ccc(NC(=O)c2ccc(S(=O)(=O)C(F)F)cc2)c(C)c1 | -3% | + | 28* | -5% | -15%
Cc1ccc(NC(=O)/C(C#N)=C/c2ccsc2)c(C)c1 | 8% | 102* | 43* | -3% | 0%
Clc1ccccc1Cc1noc(CN2CCN(c3cnccn3)CC2)n1 | -5% | 34 | 13* | -9% | -5%
O=C(NC1CCCCCCC1)c1ccccc1O | -165% | 75* | 31* | -1% | -5%
CCOc1cc(CNc2ccc(N3CCCC3)cc2)cc(Cl)c1OC | 8% | 41* | 20 | -5% | ?
COC(=O)/C=C/C1c2ccccc2C(OC)C1C (centres undefined) | . | . | . | . | -1%[12.9 µM]
COc1cc(/C=N/NC(=O)C23CC4CC(CC(C4)C2)C3)cc(Br)c1O | -13% | 26* | 4 | -1% | -2%[12.9 µM]
Cn1cccc1-c1nc2ccc([N+](=O)[O-])cc2[nH]1 | -4% | 40* | 33* | -1% | -27%
COc1ccc(C2CC(c3ccc4ccccc4c3)=NN2C(=O)CN2CCC(C(N)=O)CC2)cc1 (centres undefined) | . | 79* | 57* | 7% | 14%
Cc1nc(NC(=S)NC(=O)c2ccccc2)sc1C(=O)N(C)C | -16% | 34 | 22* | 0% | ?
CSc1nnc(-c2ccccc2N=Cc2c(C)[nH]n(-c3ccc4ccccc4c3)c2=O)c(=O)[nH]1 | 10% | 37 | 33* | -21% | 3%
COc1cccc(C(=O)Nc2nc(-c3ccncc3)cs2)c1 | . | 31 | 6 | 9%[11.5 µM] | ?
Cc1ccccc1-n1ncc2c(SCC(=O)NC3CCCC3)ncnc21 | 11% | 71* | 32 | -2% | 25%
Oc1ccc(Cl)cc1C1=NNC(c2cccs2)C1 (centres undefined) | -71% | 141* | 43* | 0% | 3%
COc1ccc(C(=O)NNC(=O)c2ccccc2[N+](=O)[O-])cc1 | 6% | 37* | 32* | -5% | 1%
CCN(CC)S(=O)(=O)c1ccc(NC(=O)c2ccc(Cl)nc2)cc1 | -8% | -5 | -2 | 2% | -2%
CCCCOc1ccc(N(CC(=O)NC2CCCCC2)C(=O)CCC(=O)Nc2ccccn2)cc1 | 17% | -1 | -4 | 3% | 8%
COc1ccc(C(=O)C2CCCN(C(=O)c3cccc(Cl)c3F)C2)cc1OC (centres undefined) | -6% | 4 | 20 | -1% | .
O=c1c2[nH]c3ccc(F)cc3c2nc2n1CCCS2 | . | 54* | 25* | -4% | -3%
SMILES | NS1 function inh | Shiga inhibitor | Cycloheximide cs | LmPK inh | Giardia FBPA inh
Cc1ccccc1NC(=S)NCc1ccc2c(c1)cc(C)n2C | ? | -15 | -3 | -2% | 7%
Cc1cc(CSCc2ccc(Cl)cc2)no1 | -8% | 24 | 23* | -4% | 18%
CCCN1CCN(CCCNC(=O)CN2C(=O)c3cccnc3Oc3ccc(C)cc32)CC1 | -2% | 11 | 5 | -1% | 21%
CCOc1ccccc1N(C)C(=O)CCS(=O)(=O)c1ccc2c(c1)NC(=O)C(C)S2 (centres undefined) | 4% | -7 | -10 | -10% | .
O=C(c1ccco1)N1CCC2(CC1)CCN(c1ccccc1)CC2 | . | . | . | . | -2%
CCOC(=O)C1CCN(S(=O)(=O)c2cccc(-c3cn4cc(Cl)ccc4n3)c2)CC1 | 2% | 14 | 7 | 2% | -1%
O=C(O)c1cc(S(=O)(=O)NC23CC4CC(CC(C4)C2)C3)ccc1Cl | 8% | -8 | -3 | -2% | 3%
O=C(O)c1cc2ccccc2oc1=O | -37% | 58* | 43* | 0% | 13%
CCn1c(C)cc(/C=C2/SC(=S)N(CC(=O)O)C2=O)c1C | . | -13 | -5 | -2% | 28%
C=CC(C1=CC(=O)C(OC)=C(OC)C1=O)c1ccccc1 (centres undefined) | . | . | . | . | 18µM*
c1ccc2sc(-c3ccncc3)nc2c1 | -8% | 51* | 44* | ? | 7%
CC(=O)c1ccc(Sc2ccccc2)cc1 | 12% | 13 | 19 | -1% | -5%
COc1cc(OC)c(C(=O)Nc2ccc3ccccc3c2)cc1OC | -3% | 107* | 43* | -2% | 6%
COc1ccc(C2CC(c3ccc4ccccc4c3)=NN2C(=O)CNC2CCCCC2)cc1 (centres undefined) | 6% | 16 | 3 | -7% | ?
O=C(C1Cc2ccccc2CN1S(=O)(=O)c1cccs1)N1CCCCC1 (centres undefined) | -2% | -3 | 9.5* | -6% | -4%
CC#C[C@]1(O)CC[C@H]2C3CCC4=CC(=O)CCC4=C3[C@@H](c3ccc(N(C)C)cc3)C[C@@]21C (some centres undefined) | -39% | . | . | . | -7%
CN1CCN(C(=O)c2cc3c(=O)n4ccccc4nc3s2)CC1 | -1% | 49* | 12* | -11% | -3%
COc1ccc(N2Cc3ccccc3C2=NC(=O)c2cncc(Br)c2)cc1 | . | 71* | 40* | -10% | -27%
CCN(CC)c1ccc(C(=O)c2ccccc2C(=O)O)c(O)c1 | 21% | 28* | 22* | 1% | 15%
Cc1csc(Nc2ccccc2)[n+]1C | . | 67 | 36* | 3% | -3%
Cc1onc(-c2ccccc2)c1C(=O)NC(C)CCc1ccccc1 (centres undefined) | -12% | -11 | -6 | -5% | 11%
CC(C)CN1CCN(Cc2cnc(-c3ccc(Cl)cc3)nc2)CC1CCO (centres undefined) | -3% | 111 | 13* | 2% | 1%
COc1ccc(C(Nc2ccccn2)c2c(NC(=O)c3ccco3)sc(C)c2C)cc1OC (centres undefined) | -3% | 26 | 22* | 2% | 0%
Cc1ccc(S(=O)(=O)C(C#N)=C2N(C)c3ccccc3N2C)cc1 | . | 2 | 1 | -4% | -13%
Oc1c(Cl)cc(Cl)cc1CNc1ccc(Br)cn1 | 2% | 73* | 32* | 4% | 6%
CC1=NN(c2nc(-c3ccc(C)cc3)cs2)C(=O)C1N=Nc1ccc(C(N)=O)cc1 (centres undefined) | . | 30 | 15* | -4% | 0%
Cc1ccc2nc(NC(=O)CCNS(=O)(=O)c3ccc(Br)s3)sc2c1 | -54% | 67 | 26* | 2% | 6%

High-throughput results deposited in PubChem BioAssay by National Center for Advancing Translational Sciences (NCATS).
